PubChem BioAssay
Records with an inconclusive call do not appear. The source made the active and inactive calls. Unless noted, no rule for the calls is given here.

Columns and labels:
[1] = yeast TOR pathway RPL19A-GFP modulators, primary screen, cell-based, S. cerevisiae, multiplex flow cytometry (AID 1862; in the data active = percent of DMSO control GFP below about 86%;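 also: lower values mimic rapamycin by blocking the RPL19A rise seen in DMSO cells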); details: S. cerevisiae RPL19A-GFP strain, flow cytometry fluorescence, 3 h; at 10 µM; stronger effect = lower value
[2] = modulators of MEP2-GFP levels in yeast, primary screen, S. cerevisiae, multiplex flow cytometry (AID 1867;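 active = GFP response, as percent of the DMSO control, above the screen-wide mean plus 3 SD, about 139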;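 also: median GFP channel fluorescence of barcode-gated MEP2-GFP cells measured by flow cytometry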); details: S. cerevisiae MEP2-GFP strain, 3 h, at 10 µM, stronger effect = higher value
[3] = modulators of CIT2-GFP expression in yeast, primary screen, S. cerevisiae, GFP fusion, multiplex flow cytometry (AID 1870;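 active = percent response above a set limit, the screen-wide mean plus 3 SD, cut at about 130% in these data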;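 also: barcoded CIT2-GFP strain pooled with four other GFP strains with rapamycin as positive control; median GFP fluorescence per well over plate mean of DMSO wells so 100% = DMSO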); details: 3 h, at 10 µM, stronger effect = higher value
[4] = modulators of LAP4-GFP expression in yeast, primary screen, S. cerevisiae, multiplex flow cytometry (AID 1873;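 active = GFP signal, as percent of the solvent control, above the screen mean plus 3 SD, about 149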); details: 3 h, at 10 µM, stronger effect = higher value
[5] = modulators of AGP1-GFP expression in yeast TOR pathway, primary screen, cell-based, multiplex flow cytometry, S. cerevisiae (AID 1887;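 active = GFP signal above the screen-wide mean plus 3 SD, that is over about 124.5% of the solvent control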;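 also: AGP1-GFP fusion strain of S. cerevisiae within a five-strain barcoded multiplex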); details: 3 h, at 10 µM, stronger effect = higher value
[6] = inhibitors of CD8+ T cell-vesicle binding, pilot screen, LFA-1/ICAM-1 modulator project, MLPCN validation set, flow cytometry (AID 2523;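 active = response below a set limit, under 55% cells CD8-positive and vesicle-bound, and CD8 cells' 90th-percentile brightness under 279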;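 as to vesicle binding response: mean PE anti-B7-1 fluorescence of CD8+ cells relative to row control; 100% = QL9-loaded vesicles with DMSO vehicle in the same plate row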); details: 2C mouse CD8+ T cells, at 7 µM, stronger effect = lower value; double positive events: measured here: CD8+/vesicle+ event percentage
[7] = target: Integrin beta-1 (Homo sapiens) + Integrin alpha-4 (Homo sapiens) (UniProt P13612+P05556); test: inhibition of HUTS-21 binding to VLA-4, pilot screen, VLA-4 allosteric modulator project, U937 cells, HUTS-21 mAb, flow cytometry, validation set (AID 2674;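 active = inhibition above 50%, about 3 SD of the validation set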;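 also: antibody binding induced by the VLA-4 ligand LDV present at three times its Kd; 0% = LDV ligand with antibody and no compound and 100% = antibody without LDV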); details: HUTS-21 LIBS mAb binding, at 6.7 µM, stronger effect = higher value
[8] = superoxide lowering in aged yeast cells, pilot screen, validation compound set (AID 2706;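 active = superoxide response below 65% of plate, a cut near 3 SD across the whole screen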;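 also: yeast exposed to compound for one week at 30 degrees C before staining; 100% = mean of all compound wells on the same plate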); details: S. cerevisiae aging, superoxide DHE fluorescence; at 10 µM; stronger effect = lower value
[9] = target: Beta-adrenergic receptor kinase 1 (Homo sapiens) (UniProt P25098); test: GRK2 binders displacing RNA aptamer, biochemical, validation, human GRK2, bead flow cytometry (AID 488806;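 active = aptamer binding inhibition above 30%, about 3 SD of noise from non-fluorescent compounds; inactive = inhibition at or below 30%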); details: bead-bound GRK2, FAM-aptamer displacement, at 10 µM, stronger effect = higher value
[10] = target: Beta-2 adrenergic receptor (Homo sapiens) (UniProt P07550); test: beta2AR agonists driving receptor internalization, pilot screen, cell-based, FAP fluorogen, flow cytometry, validation set (AID 504459;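 active = percent response above 42, roughly 3 SD of non-fluorescent test compounds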;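 also: agonist-driven loss of surface beta2AR via internalization measured by FAP dye flow cytometry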); details: Am2.2-beta2AR cells, FAP surface receptor flow cytometry; at 10 µM; stronger effect = higher value
[11] = target: AP-2 complex subunit beta (Homo sapiens) (UniProt P63010); test: inhibitors of arrestin peptide binding to AP2, pilot screen, biochemical, validation set, GST-AP2 beads, flow cytometry (AID 504541;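 active = inhibition above 54%, about 3 SD of non-fluorescent compounds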;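 also: AP2 carries R879A mutation and is captured from E. coli lysate; bead-bound FITC arrestin peptide fluorescence measuring arrestin peptide binding to AP2; 0% = DMSO wells and 100% = excess unlabeled arrestin peptide control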); details: FITC arrestin peptide, at 10 µM, stronger effect = higher value
[12] = yeast V-ATPase proton transport modulators, S. cerevisiae, pHLuorin, HTS validation (AID 504600; in the data active = response above about 15%;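 also: plate controls were DMSO for no effect and reference compound for full effect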); details: S. cerevisiae pHLuorin cytosolic pH, at 10 µM, stronger effect = higher value
[13] = test system: anti-desmoglein-3 scFv antibody binding to human DSG3; test: inhibitors of anti-DSG3 scFv binding to DSG3, pilot screen, biochemical, validation compound set, bead-based, flow cytometry (AID 588368;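 active = binding below the plate cutoff, the plate median minus 3 SD, with a reading above zero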;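 also: signal is the median channel fluorescence of bead-bound GFP antibody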); details: Protein G beads, DSG3-Fc, scFv-GFP binding, at 10 µM, stronger effect = lower value
[14] = test system: Botulinum neurotoxin type F light chain protease (Clostridium botulinum); test: Botulinum neurotoxin type F light chain protease inhibition, multiplex microsphere flow cytometry, validation set (AID 588459); details: multiplex microsphere protease substrate cleavage assay, at 10 µM, stronger effect = higher value
[15] = target: Botulinum neurotoxin type A (Clostridium botulinum) (UniProt P0DPI0); test: BoNT/A light chain protease inhibitors, biochemical, multiplex microsphere flow cytometry, validation set (AID 588460); details: at 10 µM, stronger effect = higher value
[16] = target: Lethal factor (Bacillus anthracis) (UniProt P15917); test: Lethal factor protease inhibitors, Bacillus anthracis, multiplex microsphere cleavage assay, validation set (AID 588461); details: flow cytometry, at 10 µM, stronger effect = higher value
[17] = inhibitors of fungal efflux pumps CDR1, CDR2, MDR1, pilot screen, validation compound set, multiplex, phenotypic (AID 588506;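 active = efflux inhibition above 0.42, the validation set average plus 4 SD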;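 also: Nile Red retained in cells so higher fluorescence means more efflux inhibition; 0 = negative control wells and 1 = enniatin B 25 µM full block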); details: S. cerevisiae pump-expressing triplex, Nile Red efflux flow cytometry; at 10 µM; stronger effect = higher value
[18] = target: ATP-binding cassette sub-family B member 6 (Homo sapiens) (UniProt Q9NP58); test: ABCB6 transporter inhibitors, pilot screen, K562-ABCB6 cells, flow cytometry, validation set (AID 588550;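 active = inhibition above the screen-wide mean plus 3 SD, about 51%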;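 also: 0% = DMSO wells and 100% = benzethonium chloride 70 µM positive control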); details: K562-ABCB6 porphyrin accumulation, 1 h, at 10 µM, stronger effect = higher value
[19] = promoters of myeloid differentiation in arrested cells, primary screen, cell-based, GFP/MAC1 double positive, flow cytometry, validation set (AID 588685;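 active = differentiation response of at least 50%, scaled between solvent and reference control, from cells with both markers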;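 also: compound exposure lasts four days before antibody staining and flow analysis; 0% = DMSO wells and 100% = 5 µM fulvestrant positive control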); details: ER-HoxA9 marrow cells, stronger effect = higher value

Sequence of Integrin beta-1 (Homo sapiens) + Integrin alpha-4 (Homo sapiens) (P05556 whole entry, looked up): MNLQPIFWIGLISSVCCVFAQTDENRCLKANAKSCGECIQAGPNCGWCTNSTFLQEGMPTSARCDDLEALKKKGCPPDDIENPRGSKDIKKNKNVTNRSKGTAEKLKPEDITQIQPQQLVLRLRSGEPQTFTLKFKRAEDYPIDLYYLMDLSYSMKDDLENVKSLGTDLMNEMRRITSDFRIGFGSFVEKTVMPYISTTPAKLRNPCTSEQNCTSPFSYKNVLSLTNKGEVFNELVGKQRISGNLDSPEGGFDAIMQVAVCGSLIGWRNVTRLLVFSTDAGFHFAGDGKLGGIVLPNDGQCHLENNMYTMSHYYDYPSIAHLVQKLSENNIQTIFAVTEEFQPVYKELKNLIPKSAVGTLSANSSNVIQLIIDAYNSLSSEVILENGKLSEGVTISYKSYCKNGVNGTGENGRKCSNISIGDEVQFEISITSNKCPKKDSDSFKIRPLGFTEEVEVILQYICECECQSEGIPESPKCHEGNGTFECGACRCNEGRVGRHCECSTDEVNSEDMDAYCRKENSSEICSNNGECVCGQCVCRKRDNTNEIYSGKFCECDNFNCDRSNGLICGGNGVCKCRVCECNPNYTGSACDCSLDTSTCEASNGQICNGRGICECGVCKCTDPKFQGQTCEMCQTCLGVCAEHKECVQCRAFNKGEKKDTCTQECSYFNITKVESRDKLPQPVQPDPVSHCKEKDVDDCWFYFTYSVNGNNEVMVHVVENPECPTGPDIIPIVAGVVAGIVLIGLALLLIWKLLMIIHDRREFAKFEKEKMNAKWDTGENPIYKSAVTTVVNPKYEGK
Sequence of Integrin beta-1 (Homo sapiens) + Integrin alpha-4 (Homo sapiens) (P13612 whole entry, looked up): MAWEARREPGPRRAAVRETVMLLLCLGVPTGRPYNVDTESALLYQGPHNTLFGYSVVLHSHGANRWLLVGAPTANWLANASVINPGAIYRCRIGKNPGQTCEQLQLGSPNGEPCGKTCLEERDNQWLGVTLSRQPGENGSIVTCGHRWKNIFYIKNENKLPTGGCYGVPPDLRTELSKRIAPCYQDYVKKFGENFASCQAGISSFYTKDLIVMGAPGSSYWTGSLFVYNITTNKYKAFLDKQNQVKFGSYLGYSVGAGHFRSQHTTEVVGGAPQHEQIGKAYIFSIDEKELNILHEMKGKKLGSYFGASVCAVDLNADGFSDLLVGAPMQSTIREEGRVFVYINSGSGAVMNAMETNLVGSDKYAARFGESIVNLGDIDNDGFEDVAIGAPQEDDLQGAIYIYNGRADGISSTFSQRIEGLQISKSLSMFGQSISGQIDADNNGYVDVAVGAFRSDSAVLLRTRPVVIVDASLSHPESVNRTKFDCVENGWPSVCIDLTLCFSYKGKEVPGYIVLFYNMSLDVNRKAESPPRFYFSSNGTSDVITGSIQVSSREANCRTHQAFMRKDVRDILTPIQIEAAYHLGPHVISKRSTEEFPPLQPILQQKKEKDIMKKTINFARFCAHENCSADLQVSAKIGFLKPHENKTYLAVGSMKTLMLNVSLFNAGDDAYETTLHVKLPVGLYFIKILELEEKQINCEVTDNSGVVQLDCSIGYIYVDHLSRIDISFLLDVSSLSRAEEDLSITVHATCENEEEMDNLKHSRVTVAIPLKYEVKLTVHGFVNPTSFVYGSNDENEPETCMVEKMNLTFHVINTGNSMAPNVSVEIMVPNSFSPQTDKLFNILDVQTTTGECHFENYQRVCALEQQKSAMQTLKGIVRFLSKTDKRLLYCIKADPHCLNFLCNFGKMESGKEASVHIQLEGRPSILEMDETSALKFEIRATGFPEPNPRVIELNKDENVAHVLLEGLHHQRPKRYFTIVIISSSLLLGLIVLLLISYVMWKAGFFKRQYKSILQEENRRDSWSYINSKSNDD
Sequence of Lethal factor (Bacillus anthracis) (P15917 whole entry, looked up): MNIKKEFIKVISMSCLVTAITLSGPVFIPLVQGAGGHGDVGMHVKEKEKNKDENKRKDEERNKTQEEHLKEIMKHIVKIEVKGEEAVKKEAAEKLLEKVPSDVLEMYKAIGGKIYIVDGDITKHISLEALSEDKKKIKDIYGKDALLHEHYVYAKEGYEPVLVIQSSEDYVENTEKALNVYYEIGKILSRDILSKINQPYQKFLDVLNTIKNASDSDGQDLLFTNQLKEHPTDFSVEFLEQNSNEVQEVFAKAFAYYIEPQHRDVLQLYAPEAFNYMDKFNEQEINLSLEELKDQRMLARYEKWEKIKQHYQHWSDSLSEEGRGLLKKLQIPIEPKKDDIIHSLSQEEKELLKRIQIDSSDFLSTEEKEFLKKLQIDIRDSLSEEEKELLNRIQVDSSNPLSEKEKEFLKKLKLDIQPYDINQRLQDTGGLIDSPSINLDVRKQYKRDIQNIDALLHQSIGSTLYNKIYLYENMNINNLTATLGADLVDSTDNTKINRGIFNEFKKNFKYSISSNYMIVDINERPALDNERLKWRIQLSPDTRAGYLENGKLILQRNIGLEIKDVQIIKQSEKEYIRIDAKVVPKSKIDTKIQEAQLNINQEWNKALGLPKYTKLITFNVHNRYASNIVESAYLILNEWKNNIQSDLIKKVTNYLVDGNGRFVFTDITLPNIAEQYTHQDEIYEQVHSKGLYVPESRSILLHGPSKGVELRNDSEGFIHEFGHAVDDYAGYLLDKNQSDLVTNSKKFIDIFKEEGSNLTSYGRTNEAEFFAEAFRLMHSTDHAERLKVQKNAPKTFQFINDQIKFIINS
Sequence of Botulinum neurotoxin type A (Clostridium botulinum) (P0DPI0 whole entry, looked up): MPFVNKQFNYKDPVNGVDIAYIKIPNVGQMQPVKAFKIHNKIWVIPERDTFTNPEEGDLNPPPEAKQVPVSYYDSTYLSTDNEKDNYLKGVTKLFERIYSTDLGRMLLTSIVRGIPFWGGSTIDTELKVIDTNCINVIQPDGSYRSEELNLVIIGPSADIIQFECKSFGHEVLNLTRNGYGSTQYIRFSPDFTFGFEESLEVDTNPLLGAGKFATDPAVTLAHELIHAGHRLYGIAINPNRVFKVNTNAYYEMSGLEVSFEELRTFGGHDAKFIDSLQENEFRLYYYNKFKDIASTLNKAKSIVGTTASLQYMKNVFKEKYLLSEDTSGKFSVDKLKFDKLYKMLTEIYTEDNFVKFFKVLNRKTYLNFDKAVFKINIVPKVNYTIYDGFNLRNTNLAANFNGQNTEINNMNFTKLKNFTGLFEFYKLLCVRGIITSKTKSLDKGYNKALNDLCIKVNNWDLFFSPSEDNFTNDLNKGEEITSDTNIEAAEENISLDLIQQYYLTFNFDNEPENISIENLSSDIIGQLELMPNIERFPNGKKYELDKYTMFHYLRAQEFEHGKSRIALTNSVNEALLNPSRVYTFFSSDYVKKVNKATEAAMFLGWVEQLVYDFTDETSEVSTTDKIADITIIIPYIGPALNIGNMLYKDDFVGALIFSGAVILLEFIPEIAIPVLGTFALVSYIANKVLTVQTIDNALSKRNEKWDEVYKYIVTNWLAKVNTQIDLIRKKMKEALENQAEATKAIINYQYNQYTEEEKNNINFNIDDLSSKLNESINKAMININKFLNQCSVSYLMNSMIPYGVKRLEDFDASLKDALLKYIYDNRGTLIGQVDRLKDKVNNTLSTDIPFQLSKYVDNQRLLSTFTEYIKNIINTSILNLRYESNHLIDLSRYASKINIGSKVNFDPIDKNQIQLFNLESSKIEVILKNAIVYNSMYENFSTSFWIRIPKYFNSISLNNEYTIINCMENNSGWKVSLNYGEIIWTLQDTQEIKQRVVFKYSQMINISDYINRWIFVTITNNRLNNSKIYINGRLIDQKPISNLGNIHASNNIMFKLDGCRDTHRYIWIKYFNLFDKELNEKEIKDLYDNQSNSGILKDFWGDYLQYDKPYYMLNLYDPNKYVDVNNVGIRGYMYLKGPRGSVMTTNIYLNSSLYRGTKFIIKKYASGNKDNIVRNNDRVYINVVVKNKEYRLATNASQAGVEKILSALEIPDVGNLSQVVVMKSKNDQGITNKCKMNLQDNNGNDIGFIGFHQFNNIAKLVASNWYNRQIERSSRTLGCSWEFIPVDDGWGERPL
Sequence of Beta-2 adrenergic receptor (Homo sapiens) (P07550 whole entry, looked up): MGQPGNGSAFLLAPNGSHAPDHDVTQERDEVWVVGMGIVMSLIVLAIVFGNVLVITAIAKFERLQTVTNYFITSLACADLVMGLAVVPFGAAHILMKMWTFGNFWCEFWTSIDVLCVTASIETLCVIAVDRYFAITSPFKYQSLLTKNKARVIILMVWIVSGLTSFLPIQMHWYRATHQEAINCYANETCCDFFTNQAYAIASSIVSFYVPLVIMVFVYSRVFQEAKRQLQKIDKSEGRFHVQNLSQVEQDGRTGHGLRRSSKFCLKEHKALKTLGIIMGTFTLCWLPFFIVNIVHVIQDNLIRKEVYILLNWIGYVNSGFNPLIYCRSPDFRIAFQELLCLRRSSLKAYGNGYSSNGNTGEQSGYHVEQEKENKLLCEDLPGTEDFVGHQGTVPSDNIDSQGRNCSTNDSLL
Sequence of Beta-adrenergic receptor kinase 1 (Homo sapiens) (P25098 whole entry, looked up): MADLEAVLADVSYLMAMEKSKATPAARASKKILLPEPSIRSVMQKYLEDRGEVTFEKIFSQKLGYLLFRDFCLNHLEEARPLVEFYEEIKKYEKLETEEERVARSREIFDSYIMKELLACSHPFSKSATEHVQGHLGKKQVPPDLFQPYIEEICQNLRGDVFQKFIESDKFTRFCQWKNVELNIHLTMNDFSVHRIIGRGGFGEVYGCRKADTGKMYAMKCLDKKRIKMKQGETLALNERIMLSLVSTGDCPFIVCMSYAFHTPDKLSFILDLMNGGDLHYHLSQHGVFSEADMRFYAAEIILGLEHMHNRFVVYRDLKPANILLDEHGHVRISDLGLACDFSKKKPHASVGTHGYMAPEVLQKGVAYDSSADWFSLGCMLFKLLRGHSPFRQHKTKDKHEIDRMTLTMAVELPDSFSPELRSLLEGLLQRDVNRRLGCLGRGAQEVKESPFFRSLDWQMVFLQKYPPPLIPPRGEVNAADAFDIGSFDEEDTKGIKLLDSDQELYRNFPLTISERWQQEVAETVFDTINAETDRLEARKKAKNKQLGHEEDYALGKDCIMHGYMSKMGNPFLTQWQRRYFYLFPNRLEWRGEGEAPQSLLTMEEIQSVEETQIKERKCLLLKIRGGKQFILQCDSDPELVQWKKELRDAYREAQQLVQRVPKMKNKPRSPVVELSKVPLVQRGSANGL

SMILES	percent of DMSO control GFP [1]	GFP response vs DMSO [2]	percent response of DMSO control [3]	GFP response vs DMSO [4]	GFP response, % of DMSO [5]	double positive events [6] [%]	vesicle binding response [6]	inhibition [7]	superoxide response (% of plate) [8]	aptamer binding inhibition [9]	response [10]	inhibition [11]	response [12]	binding (% of control) [13]	inhibition [14]	inhibition [15]	inhibition [16]	efflux inhibition (fraction of control) [17]	inhibition [18]	differentiation response [19]
Cc1ccc(-n2c(C)cc(/C=C3/C(=O)NC(=O)N(C)C3=O)c2C)cc1	103% (inactive)	103% (inactive)	107% (inactive)	103% (inactive)	106% (inactive)	64.1	164% (inactive)	0.25% (inactive)	94.5% (inactive)	-5% (inactive)	3.21% (inactive)	-0.22% (inactive)	5.34% (inactive)	108% (inactive)	-1.4% (inactive)	0.3% (inactive)	-5% (inactive)	-0.22 (inactive)	-2% (inactive)	-14.8% (inactive)
C#CCN(C)C(C)Cc1ccccc1 (stereo not given)	100% (inactive)	108% (inactive)	104% (inactive)	88.7% (inactive)	102% (inactive)	62.5	225% (inactive)	1.62% (inactive)	97.6% (inactive)	3% (inactive)	-1.41% (inactive)	-6.88% (inactive)	3.03% (inactive)	97.2% (inactive)	-1% (inactive)	-0.6% (inactive)	3.9% (inactive)	-0.1 (inactive)	-12% (inactive)	15.9% (inactive)
CC12CC[C@H]3[C@@H](CCC4(O)C[C@H](O)CCC34/C=N/NC(=O)Cc3ccccc3)C1(O)CCC2C1=CC(=O)OC1 (stereo not given in full)	103% (inactive)	101% (inactive)	115% (inactive)	92% (inactive)	107% (inactive)	65.3	204% (inactive)	1.62% (inactive)	111% (inactive)	1% (inactive)	-5.5% (inactive)	-3.69% (inactive)	1.22% (inactive)	95% (inactive)	3.5% (inactive)	-0.2% (inactive)	3.2% (inactive)	0.08 (inactive)	5% (inactive)	0.24% (inactive)
COP(=S)(OC)SCN1C(=O)c2ccccc2C1=O	90.6% (inactive)	92.7% (inactive)	97% (inactive)	144% (inactive)	107% (inactive)	63.5	194% (inactive)	0.59% (inactive)	97.7% (inactive)	-4% (inactive)	-10.4% (inactive)	-11.6% (inactive)	6.49% (inactive)	96.4% (inactive)	-1.7% (inactive)	-0.5% (inactive)	-2.9% (inactive)	-0.09 (inactive)	-1% (inactive)	3.88% (inactive)
O=c1c2ccccc2nc(/C=C/c2ccc3c(c2)OCO3)n1-c1ccccc1	102% (inactive)	105% (inactive)	100% (inactive)	110% (inactive)	98.9% (inactive)	59.9	140% (inactive)	1.44% (inactive)	90.1% (inactive)	4% (inactive)	-4.14% (inactive)	-1.43% (inactive)	-7.21% (inactive)	106% (inactive)	-0.7% (inactive)	0.6% (inactive)	-5% (inactive)	0.33 (inactive)	0% (inactive)	7.82% (inactive)
CC(C)NC(C)C(=O)c1ccc2ccccc2c1 (stereo not given)	104% (inactive)	99.6% (inactive)	98.6% (inactive)	113% (inactive)	107% (inactive)	63.7	278% (inactive)	-0.43% (inactive)	121% (inactive)	1% (inactive)	14.8% (inactive)	-7.53% (inactive)	3.67% (inactive)	98.4% (inactive)	1.8% (inactive)	2% (inactive)	1.1% (inactive)	-0.28 (inactive)	106% (active)	108% (active)
CCCC[N+]1(C)[C@@H]2CC(OC(=O)[C@H](CO)c3ccccc3)C[C@H]1[C@@H]1O[C@@H]12 (stereo not given in full)	107% (inactive)	109% (inactive)	106% (inactive)	112% (inactive)	111% (inactive)	59.9	150% (inactive)	-15.8% (inactive)	97.4% (inactive)	4% (inactive)	-2.08% (inactive)	0.96% (inactive)	-3.56% (inactive)	96.4% (inactive)	1.1% (inactive)	0.2% (inactive)	-5.3% (inactive)	0.3 (inactive)	28% (inactive)	13% (inactive)
COc1cccc(Oc2c(C)oc3cc(OC(=O)N(C)C)ccc3c2=O)c1	102% (inactive)	102% (inactive)	107% (inactive)	99.1% (inactive)	99.4% (inactive)	60.2	148% (inactive)	5.61% (inactive)	110% (inactive)	0% (inactive)	-2.34% (inactive)	8.84% (inactive)	-4.25% (inactive)	101% (inactive)	-1.7% (inactive)	-0.4% (inactive)	-1.2% (inactive)	-0.02 (inactive)	23% (inactive)	-3.11% (inactive)
